Experimental data reported in PubChem BioAssay (NCATS).
Inconclusive results are not listed. Where a call stands in place of a potency, no number is given. Activity calls are given as the source filed them. Calls come from the whole dose curve; as a rule, active = well fitted inhibition curve with a large enough effect; inconclusive = small, poorly fitted or top-dose-only effect; inactive = flat fitted curve, though single readings scatter.

Columns and labels:
Assay in all cases: qHTS profiling for inhibitors of Plasmodium falciparum proliferation (AID 504749); note: nearly all actives have a fitted effect of over 60% in size
Conditions in all cases: P. falciparum in erythrocytes, SYBR Green DNA, 72 h; series mostly up to 28.7 µM
CP260 = test system: CP260
Summary of the method: (§1)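 Three-day growth assay of blood-stage parasites in erythrocytes (0.3% parasitemia, 2.5% hematocrit) at 37 C, 5% CO2, quantified by SYBR Green DNA staining after overnight detergent lysis.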

CP265 = test system: CP265
Summary of the method: as §1

CP269 = test system: CP269
Summary of the method: as §1

CP286 = test system: CP286
Summary of the method: as §1

CP291 = test system: CP291
Summary of the method: as §1

CP297 = test system: CP297
Summary of the method: as §1

CP315 = test system: CP315
Summary of the method: as §1

CP325 = test system: CP325
Summary of the method: as §1

CP329 = test system: CP329
Summary of the method: as §1

CP335 = test system: CP335
Summary of the method: as §1

DFO2036 = test system: DFO2036
Summary of the method: as §1

DIV14 = test system: DIV14
Summary of the method: as §1

DIV17 = test system: DIV17
Summary of the method: as §1

DIV30 = test system: DIV30
Summary of the method: as §1

Dd2 = test system: Dd2
Summary of the method: as §1

ECU = test system: ECU
Summary of the method: as §1

CP266 = test system: CP266
Summary of the method: as §1

CP268 = test system: CP268
Summary of the method: as §1

CP305 = test system: CP305
Summary of the method: as §1

CP262 = test system: CP262
Summary of the method: as §1
Potency is the fitted concentration of half-maximal effect.

SMILES | Potency (CP260) | Potency (CP265) | Potency (CP269) | Potency (CP286) | Potency (CP291) | Potency (CP297) | Potency (CP315) | Potency (CP325) | Potency (CP329) | Potency (CP335) | Potency (DFO2036) | Potency (DIV14) | Potency (DIV17) | Potency (DIV30) | Potency (Dd2) | Potency (ECU) | Potency (CP266) | Potency (CP268) | Potency (CP305) | Potency (CP262)
C/C(=C\c1csc(C)n1)[C@@H]1C[C@@H]2O[C@]2(C)CCC[C@H](C)[C@H](O)[C@@H](C)C(=O)C(C)(C)[C@@H](O)CC(=O)O1 | 0.0022 µM (active) | 0.004 µM (active) | 0.0038 µM (active) | 0.0018 µM (active) | 0.0021 µM (active) | 0.0043 µM (active) | 2.4 nM (active) | 0.0027 µM (active) | 0.0034 µM (active) | 0.0012 µM (active) | 0.0032 µM (active) | 0.0034 µM (active) | 0.0034 µM (active) | 0.0048 µM (active) | 0.0013 µM (active) | 0.0045 µM (active) | – | – | – | –
C[CH2][Hg][S]c1ccccc1C(=O)O | 1 µM (active) | 1.41 µM (active) | 1.69 µM (active) | 1.41 µM (active) | 3.79 µM (active) | 1.69 µM (active) | 4260 nM (active) | 1.69 µM (active) | 1.69 µM (active) | 1.35 µM (active) | 2 µM (active) | 1.9 µM (active) | 1.51 µM (active) | 4.26 µM (active) | 2.24 µM (active) | 3.16 µM (active) | 4.26 µM (active) | 3.79 µM (active) | 3.79 µM (active) | –
C[C@@H](Cc1ccccc1)NCCC(c1ccccc1)c1ccccc1 | – | – | – | – | – | – | inactive | inactive | inactive | – | inactive | 3.22 µM (active) | 2.56 µM (active) | – | – | 3.55 µM (active) | – | – | – | –
Oc1cccc[c]1[Hg][Cl] | 5.62 µM (active) | 10 µM (active) | 4.26 µM (active) | 7.94 µM (active) | 10.7 µM (active) | 13.5 µM (active) | – | 12 µM (active) | 9.53 µM (active) | – | 5.62 µM (active) | 4.78 µM (active) | 5.36 µM (active) | 9.53 µM (active) | 2.51 µM (active) | 3.55 µM (active) | 9.53 µM (active) | 7.57 µM (active) | 6.01 µM (active) | –
O=c1c2ccccc2[se]n1-c1ccccc1 | inactive | – | inactive | – | inactive | inactive | inactive | inactive | inactive | – | – | – | – | inactive | – | – | inactive | inactive | inactive | inactive
O=C(CS(=O)C(c1ccccc1)c1ccccc1)NO (centres undefined) | – | inactive | inactive | inactive | inactive | inactive | inactive | inactive | inactive | inactive | inactive | inactive | inactive | inactive | inactive | inactive | inactive | inactive | inactive | inactive
C=CCC1(C(C)CCC)C(=O)N=C(S)NC1=O (centres undefined) | inactive | inactive | – | inactive | – | – | – | – | – | inactive | inactive | – | – | – | inactive | inactive | inactive | – | – | –
OC(c1ccccc1)(c1ccccc1)C1CN2CCC1CC2 (centres undefined) | – | inactive | inactive | inactive | inactive | – | inactive | inactive | inactive | – | inactive | – | 3.79 µM (active) | – | – | – | – | inactive | inactive | inactive
CN1[C@@H]2CC[C@H]1CC(OC1c3ccccc3CCc3ccccc31)C2 (some centres undefined) | – | inactive | inactive | – | inactive | – | inactive | inactive | inactive | inactive | – | 1.81 µM (active) | 1.81 µM (active) | inactive | – | 3.55 µM (active) | inactive | inactive | inactive | inactive
N#CC1(N2CCCCC2)CCCCC1 | – | inactive | inactive | inactive | inactive | inactive | inactive | inactive | inactive | inactive | inactive | inactive | inactive | inactive | inactive | inactive | inactive | inactive | inactive | inactive
CNC(=O)Oc1ccccc1C(=O)Nc1ccccc1 | inactive | inactive | inactive | inactive | inactive | – | – | inactive | inactive | inactive | inactive | – | – | – | – | 11.2 µM (active) | inactive | inactive | inactive | –
NCC(O)c1cccc(O)c1 (centres undefined) | inactive | inactive | inactive | inactive | inactive | inactive | inactive | inactive | inactive | inactive | inactive | inactive | inactive | inactive | inactive | inactive | – | inactive | inactive | inactive
CCCCCCCCCC(=O)O[C@H]1CC[C@H]2[C@@H]3CCC4=CC(=O)CC[C@]4(C)[C@H]3CC[C@]12C | – | inactive | inactive | – | inactive | inactive | inactive | inactive | inactive | – | inactive | inactive | inactive | inactive | inactive | inactive | inactive | inactive | inactive | inactive
c1ccc2cc(CC3=NCCN3)ccc2c1 | inactive | inactive | inactive | inactive | inactive | inactive | inactive | inactive | inactive | inactive | inactive | – | inactive | inactive | inactive | inactive | – | inactive | inactive | inactive
S=C(S)N1CCNCC1 | – | inactive | inactive | inactive | inactive | inactive | inactive | inactive | inactive | inactive | inactive | inactive | inactive | inactive | inactive | inactive | inactive | inactive | inactive | inactive
CCN(CC)C(=O)/C(Cl)=C(\C)OP(=O)(OC)OC | inactive | inactive | – | inactive | – | 13.5 µM (active) | – | – | – | – | inactive | – | – | – | inactive | inactive | – | – | – | inactive
CCCN1CCCC2Cc3[nH]ncc3CC21 (centres undefined) | inactive | inactive | – | inactive | – | – | – | – | – | – | inactive | – | – | – | inactive | inactive | – | – | – | –
CC12NC(Cc3ccccc31)c1ccccc12 (centres undefined) | – | 8.91 µM (active) | – | – | – | 6.01 µM (active) | inactive | inactive | – | – | – | – | – | inactive | 11.2 µM (active) | inactive | inactive | inactive | inactive | inactive
[Cl-].[Cl-].[Hg+2] | – | – | – | – | – | – | – | – | – | – | 11.2 µM (active) | – | – | 15.1 µM (active) | 12.6 µM (active) | 6.31 µM (active) | inactive | – | – | inactive
CCC1(CC)C(=O)NC(=O)N(C)C1=O | inactive | inactive | inactive | inactive | inactive | inactive | inactive | inactive | inactive | inactive | inactive | inactive | – | inactive | inactive | inactive | – | inactive | inactive | inactive
O=[N+]([O-])c1cc(I)c(O)c(I)c1 | inactive | inactive | inactive | inactive | inactive | inactive | inactive | inactive | inactive | inactive | inactive | inactive | inactive | inactive | inactive | inactive | – | inactive | inactive | inactive
COc1ccc2c(c1OC)C(=O)OC2C1c2cc3c(cc2CCN1C)OCO3 (centres undefined) | inactive | inactive | – | inactive | – | – | – | – | – | – | inactive | – | – | – | inactive | inactive | – | – | – | –
C[N+]1(C)CCCCC1COC(=O)C(O)(c1ccccc1)c1ccccc1 (centres undefined) | – | inactive | inactive | inactive | inactive | inactive | inactive | inactive | inactive | inactive | inactive | inactive | inactive | inactive | inactive | inactive | inactive | inactive | inactive | inactive
C[C@]12CCC(=O)C[C@@H]1CC[C@@H]1[C@@H]2CC[C@]2(C)[C@@H](O)CC[C@@H]12 | – | inactive | inactive | inactive | inactive | inactive | inactive | inactive | inactive | inactive | inactive | inactive | inactive | inactive | inactive | inactive | inactive | inactive | inactive | inactive
C=CCN1CC[C@]23c4c5ccc(O)c4O[C@H]2[C@@H](O)C=C[C@H]3[C@H]1C5 | inactive | inactive | inactive | inactive | inactive | inactive | inactive | inactive | inactive | inactive | inactive | inactive | inactive | inactive | inactive | inactive | – | inactive | inactive | inactive
[N-]=[N+]=CC(=O)OCC(N)C(=O)O (centres undefined) | – | inactive | inactive | inactive | inactive | inactive | inactive | inactive | inactive | inactive | inactive | inactive | inactive | inactive | inactive | inactive | inactive | inactive | inactive | inactive
C[C@H]1CCC[C@H](O)CCCCCc2cc(O)cc(O)c2C(=O)O1 | – | inactive | inactive | inactive | inactive | – | inactive | inactive | inactive | inactive | inactive | – | – | inactive | inactive | – | inactive | inactive | inactive | inactive
CNC(C)C(O)c1ccc(O)cc1 (centres undefined) | – | inactive | inactive | inactive | inactive | inactive | inactive | inactive | inactive | inactive | inactive | inactive | inactive | inactive | inactive | inactive | inactive | inactive | inactive | inactive
c1ccc(C2(N3CCCC3)CCCCC2)cc1 | 8.91 µM (active) | – | – | 10 µM (active) | – | 15.1 µM (active) | – | – | – | 10.7 µM (active) | 10 µM (active) | 12 µM (active) | 15.1 µM (active) | – | 12.6 µM (active) | – | inactive | – | – | –
CCOc1ccc2c3c1O[C@H]1[C@@H](O)C=C[C@H]4[C@@H](C2)N(C)CC[C@@]341 | inactive | inactive | – | inactive | – | 15.1 µM (active) | – | – | inactive | inactive | inactive | 15.1 µM (active) | – | – | inactive | inactive | inactive | – | – | –
